Calls of active or inactive are those of the source. How the source made its calls: active means hit-call score of the fitted dose curve at least 0.9, where 1 is the maximum; inactive means score below 0.9.
These molecules were tested on Cytochrome P450 (CYP1A1), CYP1A1 (gene 1543) (assay: LTEA_HepaRG_CYP1A1: Life Technologies and Expression Analysis (LTEA) Assay for Cytochrome P450 (CYP1A1) using HepaRG (AID 2283454)). Conditions: mRNA level, 48 h; actives raise or lower the signal.
Method in brief: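 Differentiated HepaRG cells in serum-free induction medium were exposed in duplicate for 48 h to eight half-log concentrations up to 100 uM in 0.5% DMSO. CYP1A1 mRNA was quantified by TaqMan qRT-PCR, normalized to ACTB, GAPDH and POLR2A.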

Row | Structure (SMILES) | AC50 | outcome
1 | Cc1ncc(CO)c(CO)c1O | 65.3 µM (active) | –
2 | CCCCCCCCCC(=O)O | 70.9 µM (active) | –
3 | OCCO | – | inactive
4 | NCc1cccc(C2CCN(C(=O)c3ccc(C#Cc4ccccc4F)o3)CC2)c1 | 12.7 µM (active) | –
5 | Cc1cccc2ccccc12 | – | inactive
6 | CC(O)CC(C)(C)O (stereo not given) | – | inactive
7 | Cc1cc(F)ccc1-c1cc(N2CC[C@@H](O)[C@H]2CO)ncc1N(C)C(=O)C(C)(C)c1cc(C(F)(F)F)cc(C(F)(F)F)c1 | 70.6 µM (active) | –
8 | CCCCCCCCCCCO | – | inactive
9 | c1ccc2ccccc2c1 | – | inactive
10 | CCO[Si](CCCNC(N)=O)(OCC)OCC | 50 µM (active) | –
11 | Cc1ccc(C(C)C)cc1 | 74.9 µM (active) | –
12 | c1ccc(C[n+]2cccc3ccccc32)cc1 | 36.8 µM (active) | –
13 | O=C1O[C@H]([C@@H](O)CO)C(O)=C1O | 61.8 µM (active) | –
14 | CCCOC(=O)c1cc(O)c(O)c(O)c1 | 10.1 µM (active) | –
15 | CCCC(=O)OCCC(C)C | 68.2 µM (active) | –
16 | Oc1ccccc1 | – | inactive
17 | Cc1cn([C@H]2C[C@H](N=[N+]=[N-])[C@@H](CO)O2)c(=O)[nH]c1=O | – | inactive
18 | CC/C(=C(/CC)c1ccc(O)cc1)c1ccc(O)cc1 | – | inactive
19 | O=c1ccc2ccccc2o1 | – | inactive
20 | COc1ccc2cc(S(=O)(=O)N[C@H](CC(=O)N[C@H](Cc3ccc(CN4[C@H](C)CCC[C@@H]4C)cc3)C(=O)N(C)C(C)C)c3ccc4c(c3)OCO4)ccc2c1 | 24.4 µM (active) | –
21 | O=CCCCC=O | – | inactive
22 | CN(C)c1ccc(C(=C2C=CC(=[N+](C)C)C=C2)c2ccc(N(C)C)cc2)cc1 | 7.18 µM (active) | –
23 | O=c1[nH]sc2ccccc12 | 64.5 µM (active) | –
24 | COc1cc(C(=O)NC2CCN(C)CC2)ccc1Nc1ncc2c(n1)N(C1CCCC1)CC(F)(F)C(=O)N2C | 2.11 µM (active) | –
25 | Cc1occc1C(=O)Nc1ccc(C(=O)N2CCC(F)(F)/C(=C\C(=O)N3CCC(N4CCCCC4)CC3)c3ccccc32)cc1 | 16.8 µM (active) | –
26 | CC(C)(C)c1csc(-c2cc3cc(OCc4ccccc4CC(=O)O)ccc3o2)n1 | 12.2 µM (active) | –
27 | CC1=CC(=O)/C(=C(/C)O)C(=O)O1 | – | inactive
28 | CC[C@@H]1C[C@H](N(Cc2cc(C(F)(F)F)cc(C(F)(F)F)c2)C(C)=O)c2cc(C(F)(F)F)ccc2N1C(=O)OC(C)C | 16.7 µM (active) | –
29 | CN(C[C@@H](CC[N+]12CCC(C3CCCCC3)(CC1)CC2)c1ccc(Cl)c(Cl)c1)C(=O)c1cc(C(F)(F)F)cc(C(F)(F)F)c1 | 14.9 µM (active) | –
30 | O=C(O)c1ccccc1-n1cc(C(=O)O)c(=O)c2cc(Nc3c(F)cc(F)cc3Cl)c(Cl)cc21 | 20.5 µM (active) | –

Source: PubChem BioAssay (EPA / NIEHS)
